# In the supplement of paper PMC4466140:
# B1: unnamed (peptide)
# chain: YLTRPLPSTPNEDSR
# Biological target: AgAbp1
# Experiment: SPOT peptide array binding signal intensity (averaged, normalized) (arbitrary units (background-subtracted, floor 0; scale differs between SH3 domains)); higher = stronger binding of the SH3 domain to the peptide
# Outline: (§1)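 Spot intensities were captured after detection with anti-GST antibody, an HRP-linked anti-mouse secondary and luminol, and quantified with Genespotter. The probes were GST-fused SH3 domains from four yeast species, produced in E. coli BL21(DE3), purified on glutathione Sepharose and incubated at 10 μg/ml overnight at 4°C on cellulose-bound synthetic 15-mer peptides with cysteines replaced by serines. Binding signal is the normalized, background-subtracted spot intensity averaged over replicates, and its arbitrary units differ between domains.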
row,Binder,SPOT peptide array binding signal intensity
1,B1,7

# Biological target: AgBbc1
# Experiment: as above
# Outline: as §1
row,Binder,SPOT peptide array binding signal intensity
1,B1,39.5

# Biological target: AgBem1-D1
# Experiment: as above
# Outline: as §1
row,Binder,SPOT peptide array binding signal intensity
1,B1,≤ 0

# Biological target: AgBzz1-D1
# Experiment: as above
# Outline: as §1
row,Binder,SPOT peptide array binding signal intensity
1,B1,17.5

# Biological target: AgBzz1-D2
# Experiment: as above
# Outline: as §1
row,Binder,SPOT peptide array binding signal intensity
1,B1,≤ 0

# Biological target: AgCyk3
# Experiment: as above
# Outline: as §1
row,Binder,SPOT peptide array binding signal intensity
1,B1,42

# Biological target: AgFus1
# Experiment: as above
# Outline: as §1
row,Binder,SPOT peptide array binding signal intensity
1,B1,≤ 0

# Biological target: AgHof1
# Experiment: as above
# Outline: as §1
row,Binder,SPOT peptide array binding signal intensity
1,B1,13.2

# Biological target: AgHse1
# Experiment: as above
# Outline: as §1
row,Binder,SPOT peptide array binding signal intensity
1,B1,≤ 0

# Biological target: AgLsb1
# Experiment: as above
# Outline: as §1
row,Binder,SPOT peptide array binding signal intensity
1,B1,96

# Biological target: AgLsb4
# Experiment: as above
# Outline: as §1
row,Binder,SPOT peptide array binding signal intensity
1,B1,853

# Biological target: AgMyo5
# Experiment: as above
# Outline: as §1
row,Binder,SPOT peptide array binding signal intensity
1,B1,2.25

# Biological target: AgNbp2
# Experiment: as above
# Outline: as §1
row,Binder,SPOT peptide array binding signal intensity
1,B1,≤ 0

# Biological target: AgRvs167
# Experiment: as above
# Outline: as §1
row,Binder,SPOT peptide array binding signal intensity
1,B1,404

# Biological target: AgSho1
# Experiment: as above
# Outline: as §1
row,Binder,SPOT peptide array binding signal intensity
1,B1,1790

# Biological target: AgSla1-D1-D2
# Experiment: as above
# Outline: as §1
row,Binder,SPOT peptide array binding signal intensity
1,B1,1

# Biological target: AgSla1-D3
# Experiment: as above
# Outline: as §1
row,Binder,SPOT peptide array binding signal intensity
1,B1,≤ 0

# Biological target: CaAbp1-D1
# Experiment: as above
# Outline: as §1
row,Binder,SPOT peptide array binding signal intensity
1,B1,11

# Biological target: CaAbp1-D2
# Experiment: as above
# Outline: as §1
row,Binder,SPOT peptide array binding signal intensity
1,B1,7

# Biological target: CaBbc1
# Experiment: as above
# Outline: as §1
row,Binder,SPOT peptide array binding signal intensity
1,B1,134

# Biological target: CaBem1-D1
# Experiment: as above
# Outline: as §1
row,Binder,SPOT peptide array binding signal intensity
1,B1,≤ 0

# Biological target: CaBzz1-D1
# Experiment: as above
# Outline: as §1
row,Binder,SPOT peptide array binding signal intensity
1,B1,42

# Biological target: CaBzz1-D2
# Experiment: as above
# Outline: as §1
row,Binder,SPOT peptide array binding signal intensity
1,B1,12.5

# Biological target: CaCyk3
# Experiment: as above
# Outline: as §1
row,Binder,SPOT peptide array binding signal intensity
1,B1,8

# Biological target: CaFus1
# Experiment: as above
# Outline: as §1
row,Binder,SPOT peptide array binding signal intensity
1,B1,≤ 0

# Biological target: CaHof1
# Experiment: as above
# Outline: as §1
row,Binder,SPOT peptide array binding signal intensity
1,B1,69.8

# Biological target: CaHse1
# Experiment: as above
# Outline: as §1
row,Binder,SPOT peptide array binding signal intensity
1,B1,28.5

# Biological target: CaLsb1
# Experiment: as above
# Outline: as §1
row,Binder,SPOT peptide array binding signal intensity
1,B1,≤ 0

# Biological target: CaLsb4
# Experiment: as above
# Outline: as §1
row,Binder,SPOT peptide array binding signal intensity
1,B1,406

# Biological target: CaMyo5
# Experiment: as above
# Outline: as §1
row,Binder,SPOT peptide array binding signal intensity
1,B1,≤ 0
